From PubChem BioAssay AID1214 (Sanford-Burnham Center for Chemical Genomics, 2008)
The campaign covered roughly 190,000 compounds. About 10 (0.005%) were called active. These entries were drawn from the full list. Values without a mark were called inactive.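 How the source made its calls: active means activation factor of 2 or more at 20 µM, relative to plate controls; inactive means the rest.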

Molecular target: Mannose-6-phosphate isomerase (Homo sapiens) (UniProt P34949)
Experiment: activators of human PMI, primary screen, biochemical, fluorescence intensity, near-Km mannose 6-phosphate (AID 1214)
Settings: purified human PMI, coupled resazurin fluorescence, 20 min; at 20 µM; stronger effect = higher value; 1 = vehicle control, 0 substrate-free wells

Chain of Mannose-6-phosphate isomerase (Homo sapiens) (P34949 whole entry, looked up): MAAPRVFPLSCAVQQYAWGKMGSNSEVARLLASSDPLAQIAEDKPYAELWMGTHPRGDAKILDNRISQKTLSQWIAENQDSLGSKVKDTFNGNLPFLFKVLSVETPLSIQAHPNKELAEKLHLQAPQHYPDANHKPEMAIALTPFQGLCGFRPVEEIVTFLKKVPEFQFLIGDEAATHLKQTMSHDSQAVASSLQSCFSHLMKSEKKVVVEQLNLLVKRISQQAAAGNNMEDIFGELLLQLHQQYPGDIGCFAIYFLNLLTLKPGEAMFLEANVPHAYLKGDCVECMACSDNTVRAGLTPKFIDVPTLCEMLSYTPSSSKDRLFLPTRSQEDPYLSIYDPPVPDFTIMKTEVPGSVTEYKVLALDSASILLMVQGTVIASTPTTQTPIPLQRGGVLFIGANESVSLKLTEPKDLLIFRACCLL

Compound	activation factor
CCOC(=O)c1c(C)[nH]c(C2=NNC(=NC(C)COC)SC2)c1C (stereo not given)	1.3
Cc1cc(-c2n[nH]c(=S)n2-c2ccc(C)c(C)c2)no1	1
CCC(=O)Nc1c(C)n[nH]c1C	0.9
Cc1ccc(OCc2n[nH]c(=S)n2-c2ccc(C)cc2)cc1	0.8
CNc1nc(Nc2ccc(C)c(Cl)c2)nc(N)c1[N+](=O)[O-]	0.9
O=C(NCCCNc1ccc([N+](=O)[O-])cc1Cl)c1ccccc1F	1.1
COc1ccc(/C=C(\NC(=O)c2ccc(OCC(C)C)cc2)C(=O)OCc2ccco2)cc1	0.9
O=C1CCC/C(=N\NC(=O)NC2CCCCC2)C1	0.8
O=C(CSc1ccccc1)Nc1nnc(/C=C/c2ccccc2)s1	0.9
COC(=O)CNC(=O)c1ccc(OC2CCN(C(=O)C3CC3)CC2)cc1	0.9
COc1cc(/C=C/C(=O)N2c3ccccc3Sc3ccc(C(F)(F)F)cc32)cc(OC)c1OC	0.9
O=C1/C(=C\c2ccccc2Cl)SC(=S)N1CCC(=O)N1CCCc2ccccc21	0.9
CNC(=O)NC(=O)CSc1nnc(-c2ccc(F)cc2)n1CC1CCCO1 (stereo not given)	1
Nc1cc(C(F)(F)F)ccc1N1CCOCC1	1
COc1cc(C2C(N3C(=O)c4ccccc4C3=O)C(=O)N2c2ccc(C)c(C)c2)cc(OC)c1OC (stereo not given)	0.9
OCC(CO)(CO)NCc1ccc(-c2ccccc2)cc1	1
COc1ccc(Cl)cc1-n1c(C)cc(C(=O)OCC(=O)N2CC(=O)Nc3ccccc32)c1C	0.9
COc1cc(/C=N/NC(=O)CCc2n[nH]c(=O)[nH]c2=O)ccc1O	0.9
COc1cccc(CN(C)CC(=O)Nc2ccccc2C(=O)Nc2ccccc2)c1	0.9
COc1ccccc1CNC(=O)COc1ccc(C)nc1[N+](=O)[O-]	1.1

Compound	activation factor
O=C(N/N=C/c1ccc([N+](=O)[O-])o1)c1cn(-c2ccccc2)nc1-c1ccc(F)cc1	1.4
Cc1ccc(C)c(NC(=S)NNC(=S)Nc2ccc(C(C)C)cc2)c1	0.8
N=C1C(=O)OCC1c1ccccc1NC(=O)CN1CCCCC1 (stereo not given)	1.1
C=CCOc1c(Br)cc(/C=N\n2nnnc2N)cc1OC	1.1
O=C(Nc1cccnc1)c1cc2cc(Br)ccc2oc1=O	1
COCC(C)NC(=O)COc1nncc2ccccc12 (stereo not given)	1.2
C=CCN1C2CCCC1CC(NC(=S)Nc1cccc(OC)c1)C2 (stereo not given)	0.9
CCNC(=O)NNC(=O)C1CC(c2cccs2)=NO1 (stereo not given)	1
CCc1cccc(NC(=O)CCC(=O)O)c1	1
NC(=O)COC(=O)c1sc2cc(F)ccc2c1Cl	1.2
CCOC(=O)N1CCN(Cc2nc3ccc([N+](=O)[O-])cc3c(=O)n2-c2cccc(OC)c2)CC1	1
COc1ccccc1CNC(=O)C1Cc2ccccc2C(=O)O1 (stereo not given)	0.9
O=C(/C=C/c1ccccc1)Oc1coc(CSc2ncccn2)cc1=O	1
COc1ccc(Br)cc1CN(C)CC(=O)Nc1cc(Cl)cc(Cl)c1	0.8
Cc1ccc(/C([O-])=C(/C(=S)NCc2ccco2)[n+]2ccccc2)cc1[N+](=O)[O-]	1
CN(C)/C=C(/C(=O)c1ccc(F)cc1)S(=O)(=O)c1ccc(F)cc1	1.2
O=S(=O)(c1ccc2c(c1)OCCO2)N1CCc2ccccc21	0.9
N#C/C(C(=S)Nc1ccccc1)=C1/NN=C(N2CCOCC2)N1c1ccccc1	1
CCN(CC)S(=O)(=O)c1ccc(N2CCOCC2)c(NC(=O)C2COc3ccccc3O2)c1 (stereo not given)	1
COc1ccc(NC(=O)CN(Cc2ccccc2)S(C)(=O)=O)cc1OC	0.9

Compound	activation factor
COc1ccccc1N(CC(=O)Nc1ccc(C(F)(F)F)cc1)S(C)(=O)=O	1
O=C(Cc1cccs1)N(CC1CCCO1)C1(C(=O)NC2CCCCC2)CCCCC1 (stereo not given)	1.1
O=C(OCC1O[C@@H](OC(=O)c2cc(O)c(O)c(O)c2)[C@@H](OC(=O)c2cc(O)c(O)c(O)c2)[C@@H](OC(=O)c2cc(O)c(O)c(O)c2)[C@@H]1OC(=O)c1cc(O)c(O)c(O)c1)c1cc(O)c(O)c(O)c1 (stereo not given in full)	0.4
CC[n+]1c(C)n(-c2ccccc2)c2ccc(NC(C)=O)cc21	0.5
Cc1c(C(=O)Nc2cccc(Cl)c2)cn2c(nc3ccccc32)c1C#N	1.1
O=C(NCC(=O)N(CC1CCCO1)C(C(=O)NC1CCCCC1)c1ccccc1)c1ccco1 (stereo not given)	1.1
CC(C)(C)C1CCC(=NNC(=O)c2cc(-c3ccccc3)n[nH]2)CC1 (stereo not given)	1
O=C(CSc1cccc[n+]1[O-])NCCCc1ccccc1	1
O=c1cc(CO)oc(C(Nc2cccc([N+](=O)[O-])c2)c2ccccn2)c1O (stereo not given)	1
O=S(=O)(ON(c1ccccc1)S(=O)(=O)c1ccccc1)c1ccccc1	1.1
COc1ccc(CCNC(=O)COC(=O)C2CCCCC2)cc1	0.9
NS(=O)(=O)c1ccc(NC(=S)NC(=O)c2cccnc2)cc1	1
CCCCN1C(=O)/C(=C/C=C2/C=Cc3ccccc3N2CC)SC1=S	0.7
CCOC(=O)c1ccccc1NC(=S)N1CCC(C(N)=O)CC1	1
O=C(CN1C(=O)/C(=C\c2ccccc2F)SC1=S)Nc1nc2ccccc2s1	0.8
COC(=O)C(=Nc1ccccc1)/C(C(=O)C(=O)N(C)c1ccccc1)=C(\O)c1ccc(Cl)cc1	1.2
COC(=O)C1=C(N)Oc2c(oc(CO)cc2=O)C1c1c(F)cccc1Cl (stereo not given)	1.1
O=C(CCC1CCCN(C(=O)Cc2ccc(F)cc2)C1)N1CCN(c2ccccn2)CC1 (stereo not given)	1
CCOC(=O)CCCNC(=O)COC(=O)/C=C/c1ccc2c(c1)OCO2	1.1
COc1ccc(CCNC(=O)c2ccc(CS(=O)(=O)c3ccc(Br)cc3)o2)cc1OC	1
